Results taken from PubChem BioAssay AID1159580 (chemical genetic matrix, 2015).
About 2,000 (36%) of roughly 5,500 compounds were called active. Another 18% or so got no clear call; they are omitted. No stated cut-off is given here; in the data, active means normalized growth mostly below about 0.91 (no sharp cut-off); inconclusive means no clear call, values can overlap the other calls; inactive means mostly above about 0.92. The list shows a part of the results.

Assay: chemical genetic growth profiling, strain panel (AID 1159580);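 further: tested at 20 µM; growth read once vehicle control cultures reached saturation at 30 °C; 1 = growth at the plate median or of vehicle wells; lower values mean less growth of the strain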
Conditions: growth OD
[1] = S. cerevisiae deletion strains, locus YDL101C, strain DUN1, active compounds read low
[2] = S. cerevisiae deletion strains, locus YHR030C, strain SLT2, active compounds read low

Measured: normalized growth

O=C1Nc2ccccc2/C1=C\c1cccc([N+](=O)[O-])c1
inactive: S. cerevisiae deletion strains, locus YAR019C, strain CDC15, active compounds read low 0.974 | S. cerevisiae deletion strains, locus YBL105C, strain PKC1, active compounds read low 0.967 | S. cerevisiae deletion strains, locus YBR135W, strain CKS1, active compounds read low 0.974 | S. cerevisiae deletion strains, locus YBR136W, strain MEC1, active compounds read low 0.972 | S. cerevisiae deletion strains, locus YBR160W, strain CDC28, active compounds read low 0.979 | S. cerevisiae deletion strains, locus YDL017W, strain CDC7, active compounds read low 0.97 | S. cerevisiae deletion strains, locus YDL028C, strain MPS1, active compounds read low 0.971 | [1] 0.97 | S. cerevisiae deletion strains, locus YDL108W, strain KIN28, active compounds read low 0.968 | S. cerevisiae deletion strains, locus YDL132W, strain cdc53, active compounds read low 0.962 | S. cerevisiae deletion strains, locus YDL214C, strain PRR2, active compounds read low 0.983 | S. cerevisiae deletion strains, locus YDR052C, strain DBF4, active compounds read low 0.97 | S. cerevisiae deletion strains, locus YDR054C, strain cdc34, active compounds read low 0.957 | S. cerevisiae deletion strains, locus YDR226W, strain ADK1, active compounds read low 0.969 | S. cerevisiae deletion strains, locus YDR477W, strain SNF1, active compounds read low 0.971 | S. cerevisiae deletion strains, locus YER123W, strain YCK3, active compounds read low 0.985 | S. cerevisiae deletion strains, locus YER133W, strain GLC7, active compounds read low 1 | S. cerevisiae deletion strains, locus YFL009W, strain cdc4, active compounds read low 0.965 | S. cerevisiae deletion strains, locus YFL029C, strain CAK1, active compounds read low 0.982 | S. cerevisiae deletion strains, locus YFR003C, strain YPI1, active compounds read low 0.965 | S. cerevisiae deletion strains, locus YFR019W, strain FAB1, active compounds read low 0.987 | S. cerevisiae deletion strains, locus YFR028C, strain CDC14, active compounds read low 0.961 | S. cerevisiae deletion strains, locus YGR040W, strain KSS1, active compounds read low 0.967 | S. cerevisiae deletion strains, locus YGR052W, strain FMP48, active compounds read low 1.02 | S. cerevisiae deletion strains, locus YGR092W, strain DBF2, active compounds read low 0.921 | [2] 0.959 | S. cerevisiae deletion strains, locus YHR079C, strain IRE1, active compounds read low 0.913 | S. cerevisiae deletion strains, locus YHR082C, strain KSP1, active compounds read low 1.06 | S. cerevisiae deletion strains, locus YHR205W, strain SCH9, active compounds read low 0.848 | S. cerevisiae deletion strains, locus YIL147C, strain SLN1, active compounds read low 0.967 | S. cerevisiae deletion strains, locus YJL095W, strain BCK1, active compounds read low 0.955 | S. cerevisiae deletion strains, locus YJL128C, strain PBS2, active compounds read low 0.923 | S. cerevisiae deletion strains, locus YJL157C, strain FAR1, active compounds read low 0.985 | S. cerevisiae deletion strains, locus YJR016C, strain ILV3, active compounds read low 0.967 | S. cerevisiae deletion strains, locus YJR066W, strain TOR1 (second series), active compounds read low 0.981 | S. cerevisiae deletion strains, locus YJR066W, strain TOR1, active compounds read low 1.05 | S. cerevisiae deletion strains, locus YKL048C, strain ELM1, active compounds read low 0.971 | S. cerevisiae deletion strains, locus YKL067W, strain YNK1, active compounds read low 0.995 | S. cerevisiae deletion strains, locus YKL101W, strain HSL1, active compounds read low 0.967 | S. cerevisiae deletion strains, locus YKL193C, strain SDS22, active compounds read low 0.963 | S. cerevisiae deletion strains, locus YKL203C, strain TOR2, active compounds read low 1.05 | S. cerevisiae deletion strains, locus YLR113W, strain HOG1, active compounds read low 0.939 | S. cerevisiae deletion strains, locus YLR133W, strain CKI1, active compounds read low 0.975 | S. cerevisiae deletion strains, locus YLR403W, strain SFP1, active compounds read low 0.907 | S. cerevisiae deletion strains, locus YML070W, strain DAK1, active compounds read low 0.993 | S. cerevisiae deletion strains, locus YMR001C, strain CDC5, active compounds read low 0.97 | S. cerevisiae deletion strains, locus YMR205C, strain PFK2 (second series), active compounds read low 0.994 | S. cerevisiae deletion strains, locus YMR277W, strain FCP1, active compounds read low 0.969 | S. cerevisiae deletion strains, locus YNL006W, strain LST8, active compounds read low 0.979 | S. cerevisiae deletion strains, locus YNL020C, strain ARK1, active compounds read low 0.959 | S. cerevisiae deletion strains, locus YNL161W, strain CBK1, active compounds read low 0.965 | S. cerevisiae deletion strains, locus YNL183C, strain NPR1, active compounds read low 1.05 | S. cerevisiae deletion strains, locus YNL207W, strain RIO2, active compounds read low 0.963 | S. cerevisiae deletion strains, locus YNL222W, strain SSU72, active compounds read low 0.986 | S. cerevisiae deletion strains, locus YNL307C, strain MCK1 (second series), active compounds read low 0.957 | S. cerevisiae deletion strains, locus YOL078W, strain AVO1, active compounds read low 0.966 | S. cerevisiae deletion strains, locus YOL136C, strain PFK27, active compounds read low 0.985 | S. cerevisiae deletion strains, locus YOR061W, strain CKA2, active compounds read low 0.991 | S. cerevisiae deletion strains, locus YOR119C, strain RIO1, active compounds read low 1.07 | S. cerevisiae deletion strains, locus YOR231W, strain MKK1, active compounds read low 1.04 | S. cerevisiae deletion strains, locus YOR329C, strain SCD5, active compounds read low 0.973 | S. cerevisiae deletion strains, locus YPL031C, strain PHO85, active compounds read low 0.972 | S. cerevisiae deletion strains, locus YPL153C, strain RAD53, active compounds read low 0.992 | S. cerevisiae deletion strains, locus YPL204W, strain HRR25, active compounds read low 0.968 | S. cerevisiae deletion strains, locus YPL209C, strain IPL1, active compounds read low 0.974 | S. cerevisiae deletion strains, locus YPL256C, strain CLN2, active compounds read low 0.954 | S. cerevisiae deletion strains, locus YPR025C, strain CCL1, active compounds read low 0.978 | S. cerevisiae deletion strains, locus YPR106W, strain ISR1, active compounds read low 0.973 | S. cerevisiae deletion strains, locus YPR111W, strain DBF20, active compounds read low 0.966 | S. cerevisiae deletion strains, strain NNK1, active compounds read low 0.967 | S. cerevisiae deletion strains, strain TSCII, active compounds read low 0.963

Clc1ccc(C=C2c3ccccc3-c3ccccc32)cc1
inactive: S. cerevisiae deletion strains, locus YAL013W, strain DEP1, active compounds read low 0.988 | S. cerevisiae deletion strains, locus YBR229C, strain ROT2, active compounds read low 0.973 | [1] 0.986 | S. cerevisiae deletion strains, locus YDL134C, strain PPH21, active compounds read low 1 | S. cerevisiae deletion strains, locus YDR150W, strain NUM1, active compounds read low 0.95 | S. cerevisiae deletion strains, locus YEL061C, strain CIN8, active compounds read low 0.99 | S. cerevisiae deletion strains, locus YGR078C, strain PAC10, active compounds read low 1 | [2] 0.873 | S. cerevisiae deletion strains, locus YHR087W, strain rtc3, active compounds read low 0.986 | S. cerevisiae deletion strains, locus YJL187C, strain SWE1, active compounds read low 1 | S. cerevisiae deletion strains, locus YJR043C, strain POL32, active compounds read low 0.981 | S. cerevisiae deletion strains, locus YJR075W, strain HOC1, active compounds read low 0.979 | S. cerevisiae deletion strains, locus YLR039C, strain RIC1, active compounds read low 0.967 | S. cerevisiae deletion strains, locus YLR058C, strain SHM2 (second series), active compounds read low 0.972 | S. cerevisiae deletion strains, locus YLR085C, strain ARP6, active compounds read low 0.996 | S. cerevisiae deletion strains, locus YLR262C, strain YPT6, active compounds read low 0.855 | S. cerevisiae deletion strains, locus YML094W, strain GIM5, active compounds read low 1.03 | S. cerevisiae deletion strains, locus YMR219W, strain ESC1, active compounds read low 0.988 | S. cerevisiae deletion strains, locus YMR263W, strain SAP30, active compounds read low 0.983 | S. cerevisiae deletion strains, locus YMR307W, strain GAS1, active compounds read low 1.03 | S. cerevisiae deletion strains, locus YNL128W, strain TEP1, active compounds read low 0.984 | S. cerevisiae deletion strains, locus YNL153C, strain GIM3, active compounds read low 0.965 | S. cerevisiae deletion strains, locus YNL298W, strain CLA4 (second series), active compounds read low 0.949 | S. cerevisiae deletion strains, locus YNL322C, strain KRE1, active compounds read low 1 | S. cerevisiae deletion strains, locus YNR030W, strain Alg12, active compounds read low 0.957 | S. cerevisiae deletion strains, locus YPL055C, strain LGE1, active compounds read low 1.01 | S. cerevisiae deletion strains, locus YPL241C, strain CIN2, active compounds read low 0.995 | S. cerevisiae deletion strains, locus YPR135W, strain CTF4, active compounds read low 0.855 | S. cerevisiae strains, strain wild type, active compounds read low 0.961
